Results taken from PubChem BioAssay AID778 (Sanford-Burnham Center for Chemical Genomics, 2007).
Among all 96,000 compounds or so, about 20,000 (21%) were called active.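 Rule for the calls: active = CYP2C19 inhibition above a set limit at 5 µM in the primary screen (cut at about 50% in these data); inactive = the rest.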 The list is a sample of the results.

What follows are molecules tested against Cytochrome P450 2C19 (Homo sapiens) (UniProt P33261) (assay: blockers of cytochrome P450 2C19 activity – biochemical, luminescence, ADME assay, primary screen (AID 778;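 note: plate controls were negative control wells for no effect and 2.5 mM tranylcypromine positive control for full effect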)). Conditions: CYP2C19 Supersomes, luciferin-H EGE luminescence, 30 min; at 5 µM; stronger effect = higher value.
Sequence of Cytochrome P450 2C19 (Homo sapiens) (P33261 whole entry, looked up): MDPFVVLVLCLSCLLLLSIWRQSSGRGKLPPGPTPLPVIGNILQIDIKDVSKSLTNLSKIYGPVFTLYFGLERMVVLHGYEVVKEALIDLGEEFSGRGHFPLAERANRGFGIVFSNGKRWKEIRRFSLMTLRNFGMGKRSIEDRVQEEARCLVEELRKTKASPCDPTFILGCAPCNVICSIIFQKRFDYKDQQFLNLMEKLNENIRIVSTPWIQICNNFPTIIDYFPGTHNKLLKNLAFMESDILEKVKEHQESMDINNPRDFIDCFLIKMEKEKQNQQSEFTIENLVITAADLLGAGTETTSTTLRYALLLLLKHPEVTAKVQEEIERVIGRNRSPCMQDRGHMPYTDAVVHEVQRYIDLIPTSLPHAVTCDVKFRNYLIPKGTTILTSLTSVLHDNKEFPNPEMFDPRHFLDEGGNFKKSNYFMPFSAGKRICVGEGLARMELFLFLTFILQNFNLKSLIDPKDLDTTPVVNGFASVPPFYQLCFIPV

inhibition, active:
CC(=O)Nc1ccc(S(=O)(=O)N2CCN(CCCOc3cc(C)ccc3C)CC2)cc1 84.1%, O=C1NC(Nc2nc3ccccc3s2)(C(F)(F)F)C(=O)N1C1CCCCC1 (stereo not given) 68.9%, Cc1cc(C(=O)OCC(=O)Nc2ccc(F)c(F)c2)c(C)o1 95%, Cc1ccc(N2C(=O)CC(NCc3ccc4c(c3)OCO4)C2=O)cc1Cl (stereo not given) 85%, O=C(c1c(Cl)nc2sccn12)N1CCCc2ccccc21 91.5%, O=C(CN1CCN(S(=O)(=O)c2ccc3ccccc3c2)CC1)NC(=O)NC1CCCCC1 73.3%, Cc1cc2[nH]ncc2cc1NC(=S)NC(=O)c1ccccc1 99.2%, Cc1ccccc1-n1nc(C)c2cc(C(=O)NC3CC3)sc21 61.4%, O=C(COC(=O)c1ccccc1NC(=O)c1ccco1)Nc1ccc2c(c1)OC(F)(F)O2 57.4%, COc1ccc(Cl)cc1NC(=O)CN(C)C(=O)CNC(=O)C12CC3CC(CC(C3)C1)C2 67.9%, O=C(CCS(=O)(=O)c1cccc2nonc12)NCCc1ccccc1Cl 75%, COc1cc(C(=O)N2CCN(C/C=C/c3ccccc3)CC2)cc(OC)c1C 68.8%, O=C1C(Cl)=C(N2CCOCC2)C(=O)N1c1ccccc1 84.7%, COc1ccc2c(c1)SC(C)CC2=O (stereo not given) 79.6%, CCc1cccc(C)c1NC(=O)CSc1nnc(-c2ccco2)n1N 76%

inhibition, inactive:
O=C(CCn1c(=S)[nH]c2ccccc2c1=O)NCCCN1CCCC1=O 5.4%, Cc1ccc(S(=O)(=O)c2c(N)n(C)c3nc4ccccc4nc23)cc1 47.7%, CC(Nc1nc(N2CCCC2)nc2ccccc12)c1ccccc1 (stereo not given) 15.5%, CCOC(=O)N1CCN(C(=O)Cc2ccc(-n3c(=S)[nH]c4ccccc4c3=O)cc2)CC1 17.9%, C=CCNc1nc(N)c(C(=C(C#N)C#N)c2ccccc2)s1 21.5%, COc1ccc(OC)c(NC(=O)CSc2nc3cccnc3n2C)c1 40.2%, O=C(CN1C(=O)C2C3C=CC(C3)C2C1=O)NCCc1ccccc1Cl (stereo not given) 23.5%, O=C(/C(=N\O)n1cncn1)c1ccc(Br)cc1Br 33.6%, C/C=C/C(=O)OCC(=O)Nc1ccc(F)cc1Cl 16.4%, CN(C)/C=C1\C=C(c2ccccc2)OC1=O -5.7%, CCOc1ccc2nc(NC(=O)CSc3nc4c(c(=O)n(C)c(=O)n4C)n3CC)sc2c1 32.4%, CCCCN(CC)CCNC(=O)c1[nH]c(C)c(C(C)=O)c1C -8%, Cc1cc(C)c2c(c1)cc(C)c1nnc(SCC(=O)Nc3cc(C)on3)n12 12.6%, COc1ccc(N(Cc2cc3cc(OC)ccc3[nH]c2=O)S(C)(=O)=O)cc1 18.7%, CCOC(=O)c1sc(N(Cc2ccccc2)C(=O)CN2C(=O)CN(C)C2=O)nc1C 14.5%, O=C1CC(C(F)(F)C(F)(F)C(F)(F)C(F)(F)F)=Nc2ccccc2N1 35.1%, Cc1ccc(NC(=O)N2CCC(C(=O)NCc3ccc(F)cc3)CC2)cc1 4.7%, N/C(=N\OC(=O)CCC1CCCCC1)c1ccccn1 5.1%, CCCOc1ccc(C2NC(=O)NC(c3ccccc3)=C2C(C)=O)cc1OCC (stereo not given) 11%, O=C(Nc1ccccc1)OCc1cc(-c2ccc(Cl)cc2)on1 16.6%, COc1ccc(C2OC(=O)CC2C(=O)NC(C)C)cc1 (stereo not given) 19.5%, CN1CCN(S(=O)(=O)c2ccc(NC(=O)c3ccco3)cc2)CC1 -15.6%, CC(=O)c1cnn(-c2cc(Oc3ccc(F)cc3)ncn2)c1C 46.1%, CCCCN(CC)C(=O)CN(C)S(=O)(=O)c1cccc2nsnc12 21%, CCN(CC)C(=O)CSc1nnc(-c2cccc(OC)c2)o1 26.3%, COc1ccc(C(=O)Nc2ccc3c(c2)OCO3)cc1OC 39.8%, O=C(NC(=O)c1ccccc1)NC(=O)c1ccccc1 21.7%, CC1CCCCC1NC(=O)CCS(=O)(=O)c1cccc2nonc12 (stereo not given) 27.7%, CC1CCc2c(sc3c2C2=NS(=O)(=O)CCN2C=N3)C1 (stereo not given) -10%, CC1CCCN(Cc2nc3c(c(=O)n(C)c(=O)n3C)n2CC(=O)c2ccccc2)C1 (stereo not given) 15.6%, Cc1ccc(-n2ncc3c(=O)n(-c4ccc(C)c(C)c4)c(-c4ccco4)nc32)cc1 30.9%, CCC(CC)C(=O)Nc1cccc(C(=O)N2CCCC2)c1 15.4%, O=C(COC(=O)c1ccc(S(=O)(=O)N2CCc3ccccc3C2)cc1)NC(=O)NCc1ccco1 8.9%, Nc1c(C(=O)NCc2ccccc2)sc2nc3c(cc12)C(=O)CCC3 -16.5%, N#C/C(=C(/O)COc1cccc2ccccc12)c1nc2ccccc2[nH]1 12%, Cc1ccsc1-c1nc(CSCC(=O)NCCN2CCCC2)c(C)o1 1.6%, COc1ccc(C(=O)CSc2nccc(=O)[nH]2)cc1 -4%, COC(=O)CNC(=O)c1ccc2c(c1)S(=O)(=O)c1ccccc1C2=O -4.3%, COc1cc(OC)c(C(=O)Nc2ccc(N(C)C)cc2)cc1OC -11%, Cc1c(C(=O)OC(C)C)sc(NC(=O)c2cccnc2)c1C#N 1.5%, Cc1[nH]c2ccccc2c1C(=O)CSCC(=O)O 0.7%, O=C1CC(N2CCN(C(c3ccccc3)c3ccccc3)CC2)C(=O)N1 (stereo not given) 8.8%, Fc1ccccc1/C=C1\CCCC2=C1Nc1ncnn1C2c1ccccc1F (stereo not given) 45.3%, O=C(NCCCN1CCN(C2CCCCC2)CC1)Nc1ccccc1C(F)(F)F -6.6%, CC(CN1CCCCC1)OC(=O)c1ccccc1Cl (stereo not given) 38.8%, CC(C)OCCCNC(=O)CNC(=O)c1cccs1 14%, COc1cccc(-c2cnc(OC(C)(C)C)nc2OC(C)(C)C)c1 9.2%, Cc1ccc(S(=O)(=O)NCC(C)NS(C)(=O)=O)cc1 (stereo not given) 16.9%, CCOCCN(C=O)c1cccc(OC)c1 26.6%, COc1ccc(-n2c(Cc3cccn3C)nnc2SCC(=O)Nc2cc(C)cc(C)c2)cc1 20.6%
